The source of these data is PubChem BioAssay AID2165 (The Scripps Research Institute Molecular Screening Center, 2009).

SMILES strings stand for the structures. The source made the active and inactive calls. Rule as the data show it: active = IC50 below about 9 µM; inactive = the rest.

This test concerns Ba/F3 Cytotoxicity. The test is described as follows: JAK2V617F project follow-up: kinase, reporter, cytotoxicity – HEL and Ba/F3 cells, late-stage follow-up (AID 2165). The note with it: JAK2V617F panel: kinase, IRF1 reporter.
In the case of `Cc1ccc(O)c(NC(=O)COc2ccccc2C)c1`, the IC50 is 3.84 µM (active).

In the case of `CCS(=O)(=O)c1ccc(O)c(NC(=O)COc2cccc(C)c2)c1`, the IC50 was > 40 µM (inactive).

Take `Cc1cccc(NC(=O)COc2cccc(C)c2)c1`: the IC50 was > 40 µM (inactive).

`O=C(C=Cc1ccccc1F)c1c(-c2ccccc2)c2ccccc2[nH]c1=O`: the IC50 is 0.37 µM (active).

With `O=C(NCCc1cccnc1)C1CCC(=O)N(CCc2cccc(F)c2)C1` (configuration not stated), the IC50 was > 40 µM (inactive).

As to `COc1cc2ncnc(Nc3ccccc3)c2cc1OC`, the IC50 was > 40 µM (inactive).

For `COc1cc2ncnc(NC3CCCCC3)c2cc1OC`, the IC50 is > 40 µM (inactive).

As for `Cc1ccc(O)c(NC(=O)COc2ccc(C)c(C)c2)c1`, the IC50 is 5.02 µM (active).

`Cc1[nH]c(=O)c(C(=O)C=Cc2ccc(Cl)cc2Cl)c2c1CCCC2`: the IC50 was 1.45 µM (active).

`Cc1ccc(O)c(NC(=O)COc2ccc(F)cc2)c1`: the IC50 was 0.0825 µM (active).

In the case of `COc1ccccc1/C=C/C(=O)c1c2c(c(C)[nH]c1=O)CCCC2`, the concentration for half-maximal inhibition (IC50) is 1.06 µM (active).

Consider `COc1cccc(Nc2ncnc3cc(OC)c(OC)cc23)c1`, for which the IC50 is > 40 µM (inactive).

With `Cc1[nH]c(=O)c(C(=O)C=Cc2ccccc2Cl)c2c1CCCC2`, the concentration for half-maximal inhibition (IC50) was 0.16 µM (active).

Take `Cc1cccc(OCC(=O)Nc2cccc(C)c2C)c1`: the IC50 is > 40 µM (inactive).

Consider `CCOc1cc2ncnc(Nc3cccc(Br)c3)c2cc1OCC`, for which the IC50 was 3.16 µM (active).

On to `COc1cc2ncnc(Nc3ccc(O)c(Br)c3)c2cc1OC`, for which the half-inhibitory concentration (IC50) was 3.64 µM (active).

Regarding `Cc1cc(C)cc(NC(=O)COc2cccc(C)c2)c1`, the IC50 was > 40 µM (inactive).

For the compound `Cc1[nH]c(=O)c(C(=O)C=Cc2cccc(Br)c2)c2c1CCCC2`, the IC50 is 0.67 µM (active).

On to `COc1ccc(OCC(=O)Nc2cc(C)ccc2O)cc1`, for which the IC50 is 2.01 µM (active).

Turning to `O=C(COc1ccccc1)Nc1ncccn1`, the IC50 is > 40 µM (inactive).

For the compound `Cc1ccc(O)c(NC(=O)COc2cccc3ccccc23)c1`, the half-maximal inhibitory concentration (IC50) was 1.95 µM (active).

Take `Cc1ccc(C=CC(=O)c2c3c(c(C)[nH]c2=O)CCCC3)cc1`: the IC50 was 3.34 µM (active).

For `Cc1cccc(OCC(=O)Nc2ccc(O)cc2)c1`, the IC50 was 6.62 µM (active).

In the case of `COc1ccc(C=CC(=O)c2c3c(c(C)[nH]c2=O)CCCC3)cc1`, the IC50 is 4.38 µM (active).

On to `Cc1nnc(NC(=O)COc2ccccc2)s1`, for which the IC50 was > 40 µM (inactive).

With `Cc1cccc(OCC(=O)Nc2ccc(C)c(C)c2)c1`, the IC50 was > 40 µM (inactive).

Regarding `COc1cc2ncnc(Nc3ccc(OC(F)(F)F)cc3)c2cc1OC`, the IC50 is > 40 µM (inactive).

In the case of `COCCOc1cc2nc[nH]c(=O)c2cc1OCCOC`, the IC50 is > 40 µM (inactive).

Regarding `CCC(C)Nc1ncnc2cc(OC)c(OC)cc12` (configuration not stated), the IC50 is > 40 µM (inactive).

Regarding `COc1ccc(Cl)cc1NC(=O)NC(C)c1ccncc1` (configuration not stated), the IC50 is > 40 µM (inactive).

On to `CCC(C)c1ccc(OCC(=O)Nc2cc(C)ccc2O)cc1` (configuration not stated), for which the IC50 was 6.47 µM (active).

For `COCCOc1cc2ncnc(Nc3cccc(C#Cc4ccc(O)cc4)c3)c2cc1OCCOC`, the IC50 was 3.68 µM (active).

`COCCOc1cc2ncnc(Nc3cccc(C#Cc4ccc(-c5ccccc5)cc4)c3)c2cc1OCCOC`: the IC50 was > 40 µM (inactive).

As to `COc1cc2ncnc(Nc3cccc(C)c3)c2cc1OC`, the IC50 was > 40 µM (inactive).

Regarding `N#CC(=Cc1ccc(O)c(O)c1)C(=S)NCc1ccccc1`, the IC50 was 1.09 µM (active).

Take `Cc1cccc(OCC(=O)Nc2ccccc2F)c1`: the IC50 was > 40 µM (inactive).

As for `Cc1ccc(O)c(NC(=O)COc2cccc(C)c2C)c1`, the IC50 was > 40 µM (inactive).
